# Measured values published in the supplement of paper PMC9801561.
# ± gives the standard deviation of the averaged measurements.
# Tested on: Escherichia coli Nissle 1917
# Assay: area under OmniLog respiration curve over 48 h (OmniLog units x h); higher = more growth / nutrient utilisation; extreme values may be limits of the assay
# Settings: nutrient role: sole nitrogen source (pyruvate carbon); incubation: 48 h, 37 °C
# 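For DuctApe activity index of respiration/growth curve (0 no growth to 9 maximum) in this document: biolog PM4 phosphorus and sulfur plates, tetrazolium violet dye reduction read in the OmniLog every 15 min, kinetic curves scored by DuctApe, each plate run in triplicate.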
row,Compound,area under OmniLog respiration curve
1,CC(C)[C@H](N)C(=O)O [L-Valine],2650 ± 990
2,N[C@@H](CS)C(=O)O [L-Cysteine],9700 ± 1400
3,CC(=O)N[C@@H]1C(O)O[C@H](CO)[C@@H](O)[C@@H]1O (stereo partly drawn) [N-Acetyl-D-Mannosamine],1040 ± 740
4,NCC(=O)O [Glycine],4420 ± 1100
5,N[C@@H](CC(=O)O)C(=O)O [L-Aspartic acid],8720 ± 1400
6,Nc1ncnc2c1ncn2[C@@H]1O[C@H](CO)[C@@H](O)[C@H]1O [Adenosine],6810 ± 990
7,NCCCC(=O)O [g-Amino-N-Butyric acid],2000 ± 1100
8,CC[C@H](C)[C@H](N)C(=O)O [L-Isoleucine],64.6 ± 81
9,O=C1CC[C@@H](C(=O)O)N1 [L-Pyroglutamic acid],4.72
10,N[C@@H](Cc1ccccc1)C(=O)O [L-Phenylalanine],4290 ± 1100
11,O=C(O)[C@@H]1CCCN1 [L-Proline],4840 ± 1100
12,CC(=O)N[C@H]1C(O)O[C@H](CO)[C@H](O)[C@@H]1O (stereo partly drawn) [N-Acetyl-D-Galactosamine],992 ± 1000
13,C[C@H](N)C(=O)NCC(=O)O,8020 ± 1200
14,N[C@@H](CCO)C(=O)O [L-Homoserine],546 ± 600
15,CC(=O)N[C@@H]1[C@@H](O)[C@H](O)[C@@H](CO)O[C@@H]1O [N-Acetyl-D-Glucosamine],1070 ± 1100
16,CC(=O)N[C@@H](CCC(=O)O)C(=O)O [N-Acetyl-L-Glutamic acid],4.72
17,CSCC[C@H](N)C(=O)O [L-Methionine],4200 ± 940

# Same assay, conditions: nutrient role: sole phosphorus source (pyruvate carbon); incubation: 48 h, 37 °C
row,Compound,area under OmniLog respiration curve
1,O=C[C@H](O)[C@@H](O)[C@H](O)[C@H](O)COP(=O)(O)O [D-Glucose-6-Phosphate],8680 ± 490
2,O=P(O)(O)OC[C@H](O)CO (racemic) [DL-a-Glycerol Phosphate],9010 ± 860
3,O=P(O)(O)O[C@H]1O[C@H](CO)[C@@H](O)[C@H](O)[C@H]1O [D-Glucose-1-Phosphate],8060 ± 560

# Same assay, conditions: nutrient role: sole sulfur source (pyruvate carbon); incubation: 48 h, 37 °C
row,Compound,area under OmniLog respiration curve
1,CSCC[C@H](NC(=O)CN)C(=O)O,5820 ± 90
2,N[C@@H](CS)C(=O)O [L-Cysteine],7230 ± 260
3,CSCC[C@H](N)C(=O)O [L-Methionine],6300 ± 150

# Tested on: Escherichia coli Nissle 1917
# Assay: DuctApe activity index of respiration/growth curve (0 no growth to 9 maximum) (index 0-9); higher = more growth / nutrient utilisation, active = 3 or more; extreme values may be limits of the assay
# Settings: nutrient role: C-Source, amino acid; incubation: 48 h, 37 °C
row,Compound,DuctApe activity index
1,N[C@@H](Cc1c[nH]cn1)C(=O)O [L-Histidine],0 (inactive)
2,NCCC[C@H](N)C(=O)O [L-Ornithine],0 (inactive)
3,CC(C)C[C@H](N)C(=O)O [L-Leucine],0 (inactive)
4,N=C(N)NCCC[C@H](N)C(=O)O [L-Arginine],0 (inactive)
5,NC(=O)CC[C@H](N)C(=O)O [L-Glutamine],8.33 (active)
6,NCCCC[C@H](N)C(=O)O [L-Lysine],0 (inactive)
7,N[C@@H](CO)C(=O)O [L-Serine],8.67 (active)
8,N[C@H](CO)C(=O)O [D-Serine],8.67 (active)
9,C[C@H](N)C(=O)O [L-Alanine],8 (active)
10,NC(=O)C[C@H](N)C(=O)O [L-Asparagine],8.67 (active)
11,N[C@H](CC(=O)O)C(=O)O [D-Aspartic acid],0.667 (inactive)
12,N[C@@H](CCC(=O)O)C(=O)O [L-Glutamic acid],7.67 (active)
13,CC(C)[C@H](N)C(=O)O [L-Valine],0 (inactive)
14,NCC(=O)O [Glycine],0 (inactive)
15,N[C@@H](CC(=O)O)C(=O)O [L-Aspartic acid],8.67 (active)
16,CC[C@H](C)[C@H](N)C(=O)O [L-Isoleucine],0 (inactive)
17,O=C1CC[C@@H](C(=O)O)N1 [L-Pyroglutamic acid],0 (inactive)
18,N[C@@H](Cc1ccccc1)C(=O)O [L-Phenylalanine],0 (inactive)
19,O=C(O)[C@@H]1CCCN1 [L-Proline],8.67 (active)
20,C[C@H](N)C(=O)NCC(=O)O,7.67 (active)
21,N[C@@H](CCO)C(=O)O [L-Homoserine],0 (inactive)
22,CC(=O)N[C@@H](CCC(=O)O)C(=O)O [N-Acetyl-L-Glutamic acid],0 (inactive)
23,CSCC[C@H](N)C(=O)O [L-Methionine],0 (inactive)

# Same assay, conditions: nutrient role: C-Source, carbohydrate; incubation: 48 h, 37 °C
row,Compound,DuctApe activity index
1,O=c1[nH]cnc2c1ncn2[C@@H]1O[C@H](CO)[C@@H](O)[C@H]1O [Inosine],9 (active)
2,O=C[C@H](O)[C@@H](O)[C@H](O)[C@H](O)COP(=O)(O)O [D-Glucose-6-Phosphate],9 (active)
3,N[C@H]1C(O)O[C@H](CO)[C@@H](O)[C@@H]1O (stereo partly drawn) [D-Glucosamine],8 (active)
4,Cc1cn([C@H]2C[C@H](O)[C@@H](CO)O2)c(=O)[nH]c1=O [Thymidine],8.67 (active)
5,O=P(O)(O)OC[C@H](O)CO (racemic) [DL-a-Glycerol Phosphate],7.67 (active)
6,O=c1ccn([C@@H]2O[C@H](CO)[C@@H](O)[C@H]2O)c(=O)[nH]1 [Uridine],8.67 (active)
7,CC(=O)N[C@@H]1C(O)O[C@H](CO)[C@@H](O)[C@@H]1O (stereo partly drawn) [N-Acetyl-D-Mannosamine],7.67 (active)
8,Nc1ncnc2c1ncn2[C@@H]1O[C@H](CO)[C@@H](O)[C@H]1O [Adenosine],8.67 (active)
9,CC(=O)N[C@H]1C(O)O[C@H](CO)[C@H](O)[C@@H]1O (stereo partly drawn) [N-Acetyl-D-Galactosamine],8 (active)
10,O=P(O)(O)O[C@H]1O[C@H](CO)[C@@H](O)[C@H](O)[C@H]1O [D-Glucose-1-Phosphate],8.67 (active)
11,CC(=O)N[C@@H]1[C@@H](O)[C@H](O)[C@@H](CO)O[C@@H]1O [N-Acetyl-D-Glucosamine],8 (active)
